Measured values taken from ChEMBL document CHEMBL4513137, “CO-ADD screening of University of Manchester (UK) compounds”.
Entries with a potency or affinity are not part of this list.

What follows are compounds tested on Escherichia coli. Conditions: Concentration 32 ug.mL-1; ASSAY_TEST Inhibition of Bacterial Growth; detection method Absorption (OD600); MEDIA CAMHB; plate type 384well; NBS; CORNING #3640; time 18 hr.

Structure (SMILES)	Inhibition [%]
O=[N+]([O-])c1ccc(-c2c(Nc3ccccc3)cccc2-c2ccccc2)cc1	-0.69
O=[N+]([O-])c1ccc2c3ccccc3n(-c3ccccc3)c2c1	-9.21
O=[N+]([O-])c1ccc(-c2ccccc2Nc2ccccc2)c(Cl)c1	-8.34
Cc1ccccc1Nc1ccccc1-c1ccc([N+](=O)[O-])cc1	-4.33
O=[N+]([O-])c1ccc(-c2ccccc2N(Cc2ccccc2)c2ccccc2)cc1	4.24
c1ccc(Nc2ccccc2-c2ncccn2)cc1	1.3
COc1cc([N+](=O)[O-])ccc1-c1ccccc1Nc1ccccc1	-2.88
COc1cc([N+](=O)[O-])ccc1-c1c(Nc2ccccc2)cccc1OC	7.58
CN(c1ccccc1)c1ccccc1-c1ccc([N+](=O)[O-])cc1	-0.45
COc1cccc(N(C)c2cccc(OC)c2-c2ccc([N+](=O)[O-])cc2C)c1	1.91
O=[N+]([O-])c1ccc(-c2ccccc2Nc2ccccc2)cc1F	3.69
O=[N+]([O-])c1ccc(-c2cccc3c2[nH]c2ccccc23)cc1	3.84
CC(=O)c1ccc(-c2ccccc2Nc2ccccc2)cc1	6.5
O=[N+]([O-])c1ccc(-c2ccccc2Nc2ccccc2Br)cc1	-1.08
Cc1cc([N+](=O)[O-])ccc1-c1ccccc1N(C)c1ccccc1	0.54
O=[N+]([O-])c1ccc(-c2ccccc2Nc2ccccc2)cc1C(F)(F)F	4.01
CC[C@@H](Nc1ccccc1-c1c(Cl)cc(Br)cc1Cl)c1ccccc1	4.43
Clc1cc(Br)cc(Cl)c1-c1ccccc1Nc1ccccc1	-3.79
O=[N+]([O-])c1ccc(-c2ccccc2Nc2ccccc2)cc1	3.34
N#Cc1ccc(-c2ccccc2Nc2ccccc2)cc1	-6.88
Cc1cccc(C)c1Nc1ccccc1-c1ccccc1[N+](=O)[O-]	4.01
O=[N+]([O-])c1cc(Cl)c(-c2ccccc2Nc2ccccc2)c(Cl)c1	-7.56
O=[N+]([O-])c1ccc(-c2c(Nc3ccccc3)ccc3ccccc23)cc1	-0.39
COc1cccc(Nc2ccccc2)c1-c1ccc([N+](=O)[O-])cc1	7.82
COc1cccc(Nc2ccccc2)c1-c1c(Cl)cc(Br)cc1Cl	4.62
Cc1cc(C)c(Nc2ccccc2-c2ccc([N+](=O)[O-])cc2)c(C)c1	1.23
COc1ccc(Nc2ccccc2-c2ccc([N+](=O)[O-])cc2)cc1	-1.45
